Molecules are shown by their SMILES. Several values for one entry are separate records, joined by “and”; a condition that tells them apart may be missing. Equal entries are not always repeated. Records with an inconclusive call do not appear. Entries that show only a call come without a potency. Activity calls are given as the source filed them. Calls come from the whole dose curve; as a rule, active = well fitted activation curve with a large enough effect in the signal ratio in the repeat runs (not every such curve was filed as active); inconclusive = weak or mixed curves, or effect the other way; inactive = flat fitted curve, though single readings scatter; the % refers to the signal ratio.

Chain of Estrogen receptor beta (Homo sapiens) (Q92731 whole entry, looked up): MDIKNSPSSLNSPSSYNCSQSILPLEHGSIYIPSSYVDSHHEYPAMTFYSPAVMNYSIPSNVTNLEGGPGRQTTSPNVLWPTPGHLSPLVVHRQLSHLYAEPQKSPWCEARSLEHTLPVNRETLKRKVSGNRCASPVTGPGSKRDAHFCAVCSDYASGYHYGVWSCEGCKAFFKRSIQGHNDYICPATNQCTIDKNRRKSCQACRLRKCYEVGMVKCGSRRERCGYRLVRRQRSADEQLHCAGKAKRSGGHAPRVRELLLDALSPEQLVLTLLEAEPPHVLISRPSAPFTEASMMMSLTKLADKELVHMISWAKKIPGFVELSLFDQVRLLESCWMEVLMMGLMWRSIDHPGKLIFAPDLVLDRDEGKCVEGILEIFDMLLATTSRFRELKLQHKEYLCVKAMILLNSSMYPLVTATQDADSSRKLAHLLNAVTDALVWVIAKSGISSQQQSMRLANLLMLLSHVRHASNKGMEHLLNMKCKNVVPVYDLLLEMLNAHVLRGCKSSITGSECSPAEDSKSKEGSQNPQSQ

The assay addresses Estrogen receptor beta (Homo sapiens) (UniProt Q92731). As to the kind of experiment: qHTS assay to identify small molecule agonists of the estrogen receptor beta (ER-beta) signaling pathway (AID 1259377). Particulars: ER-beta-UAS-bla HEK293T, beta-lactamase FRET ratio, 16 h; series mostly up to 92.4 µM; activation: at the top concentration. From the text: U.S. Tox21 Program National Center for Advancing Translational Sciences [NCATS] NIH Chemical Genomics Center [NCGC] U.S. Environmental Protection Agency [EPA] National Institutes of Environmental Health Sciences [NIEHS] National Toxicology Program [NTP] U.S. Food and Drug Administration [FDA] Tox21 Assay Overview: Estrogen receptor (ER), a nuclear hormone receptor, plays an important role in development, metabolic homeostasis and reproduction. Two subtypes of ER, ER-alpha and ER-beta, have similar expression patterns with some uniqueness in both types. Endocrine disrupting chemicals (EDCs) and their interactions with steroid hormone receptors like ER causes disruption of normal endocrine function. To identify the compounds that activate ER signaling, an ER beta-UAS-bla GripTite cell line (Life technologies, Madison, WI, USA) containing a beta-lactamase reporter gene under the control of an Upstream Activator Sequence (UAS) was used to screen Tox21 10K compound library.
Tox21 Assay Protocol Summary: ER-beta-UAS-bla HEK293T cells were dispensed at 2,000 cells/5 uL of assay medium containing 2% charcoal stripped FBS per well into black wall/clear-bottom 1536-well plates using a Multidrop Combi (ThermoFisher Scientific, Waltham, MA) dispenser. After the assay plates were incubated at a 37C and 5% CO2 for 6 hr, 23 nL of compounds dissolved in DMSO, positive controls or DMSO only was transferred to the assay plate by a Pintool station (Kalypsys, San Diego, CA). The plates were incubated at 37C and 5% CO2 for 16 hr. Then 1 uL of LiveBLAzerTM B/G FRET substrate was added using a BioRAPTR FRD (Flying Reagent Dispenser, Aurora Discovery, San Diego, CA). After the plates were incubated at room temperature for 2 hours, fluorescence intensity was measured by an Envision plate reader (PerkinElmer, Shelton, CT).
On to `CCCCC(CC)CO` (stereo not given), for which the “activation” value was -0.731% (inactive).
For `O=C(O)c1ccc2c(c1)C(=O)OC2=O`, the Potency result is “inactive”.
On the same count and under the same terms, next, `CC(C)(C)[C@@H](O)[C@@H](Cc1ccc(Cl)cc1)n1cncn1`: “inactive”; `CCCCCCCCCCCCS`: “inactive”.
In the case of `CCCCCC(N)=O`, the Potency entry was “inactive”.
With `CC(=O)Nc1ccccc1`, the Potency entry was “inactive”.
Regarding `CN(C)CCC(c1ccccc1)c1ccccn1` (stereo not given), the Potency result is “inactive”.
Turning to `CCC(O)OCCCOC` (stereo not given), the Potency entry was “inactive”.
On the same count and under the same terms, with `FC(F)(F)c1ccc(Cl)c(Cl)c1` the entry was “inactive”; with `O=P(OC(CCl)CCl)(OC(CCl)CCl)OC(CCl)CCl`, “inactive”.
With `CC1=CC(=O)NS(=O)(=O)O1`, the Potency entry was “inactive”.
Regarding `CCCCCCCCCC`, the Potency result was “inactive”.
For `O=C(CC(C(=O)OC1CCCCC1)S(=O)(=O)O)OC1CCCCC1` (stereo not given), the “activation” value is 0.297% (inactive).
Take `OCCOCCN1CCN(C2=Nc3ccccc3Sc3ccccc32)CC1`: the “activation” value is -3.46% [at 42.5 µM] (inactive).
Regarding `CC(=O)OCC(=O)[C@@]12N=C(C)O[C@@H]1C[C@H]1[C@@H]3CCC4=CC(=O)C=C[C@]4(C)[C@H]3[C@@H](O)C[C@@]12C`, the Potency result is “inactive”.
In the case of `Cc1cccc(O)c1`, the “activation” value was 2.3% (inactive).
Regarding `CC1=C(C)S(=O)(=O)CCS1(=O)=O`, the Potency entry is “inactive”.
Take `c1ccc(OCCOc2ccccc2)cc1`: the Potency result was “inactive”.
On to `O=C1CCC(N2C(=O)c3ccccc3C2=O)C(=O)N1` (stereo not given), for which the “activation” value was -0.303% (inactive).
Consider `CCCCCCOCCO`, for which the Potency entry was “inactive”.
`O=c1[nH]c(=O)n([C@H]2C[C@H](O)[C@@H](CO)O2)cc1Br`: the Potency result is “inactive”.
Still for that read-out and setting: next, `CCCCC(CC)COC(=O)C(C#N)=C(c1ccccc1)c1ccccc1` (stereo not given): “inactive”.
Take `CCN(CC)CCCC(C)Nc1ccnc2cc(Cl)ccc12` (stereo not given): the activation was 1.76% [at 8.39 µM] (inactive) and 0.415% [at 19 µM] (inactive).
As to `CCCCCCCCCCCCCCO`, the Potency result is “inactive”.
As to `Cc1ccc2oc(=O)ccc2c1`, the Potency entry is “inactive”.
Take `O=S1(=O)CC=CC1`: the Potency result was “inactive”.
In the case of `Nc1ccccc1[N+](=O)[O-]`, the “activation” value was -0.465% (inactive).
Regarding `O=c1[nH]nnc2ccccc12`, the Potency result was “inactive”.
On to `CSCCC=O`, for which the Potency result is “inactive”.
On to `OC[C@H]1O[C@@](CO)(O[C@H]2O[C@H](CO)[C@@H](O)[C@H](O)[C@H]2O)[C@@H](O)[C@@H]1O`, for which the Potency result was “inactive”.
On the same count and under the same terms, with `COc1ccc(Cl)cc1C(=O)NCCc1ccc(S(=O)(=O)NC(=O)NC2CCCCC2)cc1` the entry was “inactive”; with `O=C(Oc1ccccc1)c1ccccc1`, “inactive”; with `Oc1cccc2ccccc12`, “inactive”.
Still for that read-out and setting: with `Cc1ccc(N(C)C)cc1` the entry was “inactive”; with `CCN(CC)c1ccc(C(=O)c2ccccc2C(=O)O)c(O)c1`, “inactive”.
Still for that read-out and setting: with `CC(=O)CC(=O)Nc1ccccc1` the entry was “inactive”.
Regarding `CCCCCCCC(=O)OC`, the “activation” value is 3.3% (inactive).
For `O=[N+]([O-])c1ccc(/C=C/c2ccc([N+](=O)[O-])cc2S(=O)(=O)O)c(S(=O)(=O)O)c1`, the Potency entry was “inactive”.
Take `C=C(C)C(=O)Nc1ccc(Cl)c(Cl)c1`: the Potency entry was “inactive”.
For `c1ccc2scnc2c1`, the “activation” value was -0.265% (inactive).

The record behind these values is PubChem BioAssay (Tox21).
